Experimental data reported in PubChem BioAssay.
Calls of active or inactive are those of the source. Unless noted, the rule behind the calls is not given here.

Experiments:
[1] = tested on: Wnt5a (protein binding on small-molecule microarray); test: Wnt5a binders on small-molecule microarray, primary screen, biophysical, 635/667 nm fluorescence (AID 1142); conditions: 635 nm fluorescence, higher = more signal;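 note: fluorescence read at 667 nm with signal to noise per printed feature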
[2] = cell viability in Huh7 cells, primary screen, cytotoxicity control for HCV replication inhibitor project, CellTiter-Glo luminescence, basal, 48 h (AID 1143); conditions: Huh7 HCV replicon, higher = more signal, called active from +8 up or from −8 down;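 note: Huh7 hepatoma cells carrying a hepatitis C replication reporter with no stimulus; test concentration not given here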
[3] = P. aeruginosa biofilm formation inhibitors, primary screen, PAO1 strain, BacTiter-Glo luminescence, LB-PBS (AID 1144); conditions: 12 h, higher = more signal
[4] = CREB reporter modulators without forskolin, primary screen, cell-based, PC12, CRE-LacZ reporter, unstimulated (AID 1145); conditions: no forskolin, luminescence, 4.5 h, higher = more signal, called active from +8 up or from −8 down
[5] = CREB reporter modulators under forskolin, primary screen, cell-based, PC12, CRE-LacZ reporter, forskolin-stimulated (AID 1146); conditions: luminescence, 4.5 h, higher = more signal, called active from +8 up or from −8 down;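 note: PC12 cells with 6xCRE LacZ reporter stimulated by forskolin 10 µM; beta-galactosidase reporter signal reflecting CREB driven transcription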
[6] = molecular target: Streptavidin (Streptomyces avidinii) (UniProt P22629); test: streptavidin binders on small-molecule microarray, primary screen, artefact control for SMM compound annotation, biophysical, 635/667 nm fluorescence (AID 1147); conditions: streptavidin binding, higher = more signal;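 note: signal reflects streptavidin binding to arrayed compounds as a control protein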
Streptavidin (Streptomyces avidinii), sequence (P22629 whole entry, looked up): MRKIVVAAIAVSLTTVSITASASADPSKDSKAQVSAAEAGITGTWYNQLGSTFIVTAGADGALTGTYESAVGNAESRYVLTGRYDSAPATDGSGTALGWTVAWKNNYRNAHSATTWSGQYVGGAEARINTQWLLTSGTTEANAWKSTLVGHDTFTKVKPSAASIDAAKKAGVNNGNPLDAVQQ

[7] = small-molecule binders of probe aInhba, primary screen, biochemical, small-molecule microarray, 635/667 nm fluorescence (AID 1148); conditions: higher = more signal;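 note: score merges 667nm spot fluorescence with signal-to-noise for antibody binding to printed compounds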
[8] = molecular target: Torsin-1A (Homo sapiens) (UniProt O14656); test: torsin A binders from cell lysate, primary screen, small-molecule microarray, wild-type, 635/667 nm (AID 1149); conditions: COS7 hTOR1A-WT lysate, 635 nm fluorescence, higher = more signal
Torsin-1A (Homo sapiens), sequence (O14656 whole entry, looked up): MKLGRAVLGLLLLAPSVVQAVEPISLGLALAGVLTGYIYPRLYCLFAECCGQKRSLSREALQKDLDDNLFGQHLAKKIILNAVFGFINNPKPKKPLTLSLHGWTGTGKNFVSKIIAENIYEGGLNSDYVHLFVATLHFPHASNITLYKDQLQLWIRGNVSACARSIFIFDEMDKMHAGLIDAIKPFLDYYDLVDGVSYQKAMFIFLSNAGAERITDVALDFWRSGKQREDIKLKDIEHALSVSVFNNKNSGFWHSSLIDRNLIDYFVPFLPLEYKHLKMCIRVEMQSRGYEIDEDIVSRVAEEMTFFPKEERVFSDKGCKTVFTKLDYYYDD

[9] = molecular target: Torsin-1A (Homo sapiens) (UniProt O14656); test: small-molecule binders of mutant TOR1A in lysate, primary screen, cell lysate, small-molecule microarray, COS7 lysate, 635/667 nm fluorescence (AID 1150); conditions: COS7 hTOR1A mutant lysate, 635 nm fluorescence, higher = more signal;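 note: score pools 667 nm emission and signal to noise measuring lysate protein binding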
[10] = tested on: Sonic hedgehog protein (Shh); test: small-molecule binders of Shh protein, primary screen, biochemical, small-molecule microarray, 635/667 nm fluorescence (AID 1151); conditions: small-molecule microarray binding, 635 nm fluorescence; higher = more signal;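 note: Shh protein binding to compounds spotted on small-molecule microarray slides; score combines spot fluorescence intensity with signal-to-noise across triplicate slides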
[11] = E. coli DRC41 culture turbidity changes, primary screen, E. coli filamentation inducer project, strain DRC41, OD650, 48 h (AID 1152);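 note: E. coli MC1000 strain DRC41 lacking acrAB efflux pump and sulA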; conditions: E. coli DRC41 (acrAB sulA), higher = more signal, called active from +8 up or from −8 down
[12] = small-molecule binders of probe aLefty1, primary screen, biochemical, small-molecule microarray, 635/667 nm fluorescence (AID 1153); conditions: higher = more signal;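 note: score merges spot fluorescence with signal-to-noise ratio from the scanned slide images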
[13] = PSAC antagonists in infected red cells, primary screen, cell-based, P. falciparum Indochina, OD700, 1 h (AID 1154); conditions: P. falciparum Indochina infected RBC osmotic lysis, higher = more signal, called active from +8 up or from −8 down
[14] = PSAC antagonists in infected red cells, primary screen, cell-based, P. falciparum Indochina, OD700, 2 h (AID 1155);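 note: lysis reports solute entry through the parasite surface anion channel PSAC; channel blockers reduce lysis of infected cells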; conditions: P. falciparum Indochina infected erythrocytes, osmotic lysis OD700; higher = more signal, called active from +8 up or from −8 down
[15] = osmotic lysis modulators in infected erythrocytes, primary screen, PSAC antagonist project, cell-based, P. falciparum Indochina, OD700, 3 h (AID 1156); conditions: higher = more signal, called active from +8 up or from −8 down
[16] = PSAC antagonists in infected red cells, primary screen, cell-based, P. falciparum Indochina, OD700, 18 h (AID 1157); conditions: P. falciparum Indochina infected erythrocytes, osmotic lysis OD700, 18 h; higher = more signal, called active from +8 up or from −8 down
[17] = modulators of S6 phosphorylation in cells, primary screen, cell-based, A549, cytoblot, luminescence, serum-stimulated (AID 1158); conditions: A549 phospho-S6 cytoblot, 5 h, higher = more signal;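 note: serum-stimulated A549 lung adenocarcinoma cells; signal is phosphorylated S6 detected by cytoblot immunostaining with HRP secondary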
[18] = molecular target: NADPH oxidase 2 (Homo sapiens) (UniProt P04839); test: NOX2-dependent H2O2 signal modulators, primary screen, NOX inhibitor project, cell-based, HEK293-NOX2, PMA-stimulated, Amplex Red fluorescence (AID 1159); conditions: 45 min, higher = more signal, called active from +8 up or from −8 down; note: test concentration not given here
NADPH oxidase 2 (Homo sapiens), sequence (P04839 whole entry, looked up): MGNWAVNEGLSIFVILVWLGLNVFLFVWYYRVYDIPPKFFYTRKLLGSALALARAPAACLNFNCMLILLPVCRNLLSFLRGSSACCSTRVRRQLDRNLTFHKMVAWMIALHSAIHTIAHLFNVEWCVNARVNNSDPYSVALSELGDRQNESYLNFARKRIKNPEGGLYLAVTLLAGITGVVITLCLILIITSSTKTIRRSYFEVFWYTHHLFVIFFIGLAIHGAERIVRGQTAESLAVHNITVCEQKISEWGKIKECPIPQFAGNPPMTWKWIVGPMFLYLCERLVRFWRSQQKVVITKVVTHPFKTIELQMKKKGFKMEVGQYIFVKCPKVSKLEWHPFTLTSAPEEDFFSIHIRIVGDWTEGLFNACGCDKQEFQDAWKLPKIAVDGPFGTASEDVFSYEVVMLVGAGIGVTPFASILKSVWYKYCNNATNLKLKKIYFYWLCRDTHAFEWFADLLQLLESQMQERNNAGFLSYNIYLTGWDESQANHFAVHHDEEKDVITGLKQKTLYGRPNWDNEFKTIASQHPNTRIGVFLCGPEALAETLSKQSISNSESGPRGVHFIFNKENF

[19] = molecular target: NADPH oxidase 4 (Homo sapiens) (UniProt Q9NPH5); test: NOX4-dependent H2O2 signal modulators, primary screen, NOX inhibitor project, cell-based, HEK293-NOX4, tetracycline-induced, Amplex Red fluorescence (AID 1160); conditions: 45 min, higher = more signal, called active from +8 up or from −8 down
NADPH oxidase 4 (Homo sapiens), sequence (Q9NPH5 whole entry, looked up): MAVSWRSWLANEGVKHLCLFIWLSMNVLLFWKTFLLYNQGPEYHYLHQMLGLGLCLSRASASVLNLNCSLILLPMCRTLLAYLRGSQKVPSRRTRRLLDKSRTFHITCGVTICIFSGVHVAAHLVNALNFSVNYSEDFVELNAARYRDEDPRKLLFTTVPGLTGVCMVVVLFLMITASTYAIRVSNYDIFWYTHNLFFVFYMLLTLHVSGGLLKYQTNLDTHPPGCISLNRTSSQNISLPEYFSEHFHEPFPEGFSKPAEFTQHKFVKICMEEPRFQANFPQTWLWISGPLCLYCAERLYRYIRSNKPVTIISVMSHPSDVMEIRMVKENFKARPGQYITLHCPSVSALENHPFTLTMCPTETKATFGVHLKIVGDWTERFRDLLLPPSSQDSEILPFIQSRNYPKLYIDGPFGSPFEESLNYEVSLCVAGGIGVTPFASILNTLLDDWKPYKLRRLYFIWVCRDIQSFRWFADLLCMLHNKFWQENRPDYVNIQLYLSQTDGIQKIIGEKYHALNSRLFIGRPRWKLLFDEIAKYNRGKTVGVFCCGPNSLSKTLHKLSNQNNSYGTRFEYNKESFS

[20] = molecular target: NADPH oxidase 5 (Homo sapiens) (UniProt Q96PH1); test: NOX5-dependent H2O2 signal modulators, primary screen, NOX inhibitor project, cell-based, HEK293-NOX5, Amplex Red fluorescence (AID 1161); conditions: HEK293-NOX5, ionomycin, 45 min, higher = more signal
NADPH oxidase 5 (Homo sapiens), sequence (Q96PH1 whole entry, looked up): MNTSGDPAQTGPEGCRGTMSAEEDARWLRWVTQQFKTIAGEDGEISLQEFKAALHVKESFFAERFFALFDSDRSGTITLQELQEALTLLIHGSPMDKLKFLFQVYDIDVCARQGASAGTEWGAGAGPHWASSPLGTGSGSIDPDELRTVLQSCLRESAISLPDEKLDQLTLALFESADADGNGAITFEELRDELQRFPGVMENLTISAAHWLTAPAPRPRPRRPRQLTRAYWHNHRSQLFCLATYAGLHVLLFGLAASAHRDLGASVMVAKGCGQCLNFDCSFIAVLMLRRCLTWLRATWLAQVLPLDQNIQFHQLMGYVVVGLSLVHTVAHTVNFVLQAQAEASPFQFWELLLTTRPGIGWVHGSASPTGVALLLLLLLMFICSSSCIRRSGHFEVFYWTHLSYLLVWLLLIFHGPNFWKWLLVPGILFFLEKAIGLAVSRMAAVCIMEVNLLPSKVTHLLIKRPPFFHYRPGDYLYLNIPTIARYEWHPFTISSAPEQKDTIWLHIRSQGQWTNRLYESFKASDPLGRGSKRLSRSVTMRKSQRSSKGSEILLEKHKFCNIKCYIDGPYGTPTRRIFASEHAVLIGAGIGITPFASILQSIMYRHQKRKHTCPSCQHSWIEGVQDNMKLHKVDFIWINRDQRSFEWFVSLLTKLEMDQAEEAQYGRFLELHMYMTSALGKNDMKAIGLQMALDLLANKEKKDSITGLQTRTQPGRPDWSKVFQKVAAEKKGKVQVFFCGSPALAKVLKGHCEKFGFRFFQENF

Row | Compound | composite z-score [1] | z-score [2] | z-score [3] | z-score [4] | z-score [5] | composite z-score [6] | composite z-score [7] | composite z-score [8] | composite z-score [9] | composite z-score [10] | z-score [11] | composite z-score [12] | z-score [13] | z-score [14] | z-score [15] | z-score [16] | z-score [17] | z-score [18] | z-score [19] | z-score [20]
1 | COc1cc(NN2C(C(O)C3CCCCC3)C=CC3C(=O)N(C)C(=O)C32)cc(OC)c1OC (stereo not given) | 0.265 | 0.187 (inactive) | 0.0648 (inactive) | -0.133 (inactive) | 0.454 (inactive) | 2.2 | 0.502 | -0.176 | 0.358 | -0.68 | -1.27 (inactive) | 0.949 | 0.713 (inactive) | 0.608 (inactive) | 0.917 (inactive) | 1.34 (inactive) | -0.723 | -0.904 (inactive) | -2.73 (inactive) | -1.7
2 | O=C1C2C=CC(C(O)c3cc(C(F)(F)F)cc(C(F)(F)F)c3)N(Nc3ccccc3F)C2C(=O)N1c1ccccc1 (stereo not given) | 0.17 | -3.68 (inactive) | -0.476 (inactive) | 0.626 (inactive) | -0.0442 (inactive) | 0.714 | 0.385 | -0.0067 | 0.379 | -0.685 | -2.27 (inactive) | 1.01 | 4.38 (inactive) | 1.93 (inactive) | -3.51 (inactive) | 2.35 (inactive) | -0.746 | -0.648 (inactive) | -4.37 (inactive) | -1.58
3 | CC(C)[C@H]1NC(=O)[C@@]23C(=O)N[C@@H](Cc4ccccc4)C2[C@H](C)[C@@]2(C)O[C@H]2C3/C=C/CCC/C=C/CNC(=O)[C@H](Cc2ccccc2)NC1=O (stereo not given in full) | -0.178 | -1.23 (inactive) | 1.01 (inactive) | 1.4 (inactive) | -0.723 (inactive) | -0.77 | -0.152 | 0.343 | 0.671 | 2.03 | -0.246 (inactive) | 0.0582 | 1.18 (inactive) | 0.581 (inactive) | 0.81 (inactive) | 0.182 (inactive) | 0.352 | 1.46 (inactive) | 0.525 (inactive) | 0.896
4 | [N-]=[N+]=Nc1ccccc1C[C@]1(C(=O)O)N=C(c2ccc(OCCCO)cc2)O[C@H]1c1ccccc1 | 0.0269 | -0.218 (inactive) | -0.54 (inactive) | 2.53 (inactive) | -0.522 (inactive) | 0.261 | 0.189 | 1.05 | 1.45 | -0.536 | 0.174 (inactive) | -0.007 | 18.4 (active) | 2.83 (inactive) | 1.35 (inactive) | 0.589 (inactive) | -0.138 | 0.22 (inactive) | 0.818 (inactive) | 0.857
5 | Cc1ccccc1C(O)C1C=CC2C(=O)NC(=O)C2N1Nc1ccc(Cl)cc1Cl (stereo not given) | -0.0864 | -0.702 (inactive) | -0.274 (inactive) | 1.01 (inactive) | -0.569 (inactive) | 0.878 | 0.319 | -0.192 | 0.244 | -0.232 | -1.87 (inactive) | 0.219 | 1.81 (inactive) | 1.35 (inactive) | -1.11 (inactive) | 0.975 (inactive) | -0.649 | -0.254 (inactive) | -4.79 (inactive) | -2.02
6 | C=C[C@@H](C)[C@H](O)c1ccc(OCCO)cc1 | -0.872 | -0.104 (inactive) | -0.307 (inactive) | 0.166 (inactive) | -0.049 (inactive) | -1.83 | -0.263 | -3.14 | -1.86 | -0.509 | 0.227 (inactive) | -0.193 | 1.79 (inactive) | 0.833 (inactive) | 0.485 (inactive) | 0.402 (inactive) | -0.198 | -0.613 (inactive) | -0.311 (inactive) | 0.394
7 | COc1ccc([Si](C)(C)[C@H]2[C@H](CCO)O[C@@]3(C(=O)N(Cc4ccccc4)c4ccc(N5CCOC5=O)cc43)[C@@H]2C)cc1 | 0.0771 | -4.87 (inactive) | -0.521 (inactive) | 2.11 (inactive) | -0.726 (inactive) | 1 | 0.0756 | -0.112 | -0.12 | 1.16 | -0.261 (inactive) | -0.0025 | 5.86 (inactive) | 1.9 (inactive) | -0.307 (inactive) | 0.913 (inactive) | 0.577 | -1.36 (inactive) | 1.71 (inactive) | 2.27
8 | COCCOC(=O)N1C(=O)[C@@]2(c3cc(C#CCC(C(=O)OC)C(=O)OC)ccc31)[C@H](C(=O)NC[C@H](O)c1ccccc1)[C@H]1C(=O)O[C@H](c3ccccc3)[C@H](c3ccccc3)N1[C@@H]2c1ccc(OCCO)cc1 | -0.157 | -1.01 (inactive) | 0.366 (inactive) | 0.895 (inactive) | -0.102 (inactive) | 0.688 | -0.0804 | -0.012 | 0.367 | 1.69 | 0.0789 (inactive) | -0.118 | 7.02 (inactive) | 2.02 (inactive) | 0.53 (inactive) | 1.12 (inactive) | -0.273 | 1.41 (inactive) | 0.805 (inactive) | 0.938
9 | CN1C(=O)C2C(C1=O)C1C=C(CCCO)C2C(C2CC2)N1Cc1cc2c(cc1Br)OCO2 (stereo not given) | 0.0949 | -1.57 (inactive) | -0.0766 (inactive) | 1.26 (inactive) | 2.6 (inactive) | 0.838 | 0.0569 | 1.2 | 1.5 | 0.265 | -0.541 (inactive) | 0.0041 | 3.48 (inactive) | 0.68 (inactive) | 0.3 (inactive) | 0.307 (inactive) | -0.188 | -0.84 (inactive) | -0.389 (inactive) | -0.349
